# Results: PubChem BioAssay (NCATS)
# Values joined by “and” are separate entries in the source; they are usually repeats but may differ in a detail not shown here. Equal values may be shown once. Active and inactive are the calls of the source. Unless noted, calls follow the shape of the full dose curve.
# What was measured:
# [1] = biological target: Estrogen receptor (Homo sapiens) (UniProt P03372); assay: qHTS assay for small molecule antagonists of estrogen receptor alpha signaling (AID 588513; active = well fitted curve in the direction sought with a large enough effect in the signal ratio, with a control signal flat, not every such curve was filed as active; inconclusive = small, poorly fitted or top-dose-only effect, or effect the other way, or a change in a side signal; inactive = no such curve, though single readings can be large or run the other way; the % refers to the signal ratio; also: potency is read from the fitted curve at half-maximal effect)
# Estrogen receptor (Homo sapiens), sequence (P03372 whole entry, looked up): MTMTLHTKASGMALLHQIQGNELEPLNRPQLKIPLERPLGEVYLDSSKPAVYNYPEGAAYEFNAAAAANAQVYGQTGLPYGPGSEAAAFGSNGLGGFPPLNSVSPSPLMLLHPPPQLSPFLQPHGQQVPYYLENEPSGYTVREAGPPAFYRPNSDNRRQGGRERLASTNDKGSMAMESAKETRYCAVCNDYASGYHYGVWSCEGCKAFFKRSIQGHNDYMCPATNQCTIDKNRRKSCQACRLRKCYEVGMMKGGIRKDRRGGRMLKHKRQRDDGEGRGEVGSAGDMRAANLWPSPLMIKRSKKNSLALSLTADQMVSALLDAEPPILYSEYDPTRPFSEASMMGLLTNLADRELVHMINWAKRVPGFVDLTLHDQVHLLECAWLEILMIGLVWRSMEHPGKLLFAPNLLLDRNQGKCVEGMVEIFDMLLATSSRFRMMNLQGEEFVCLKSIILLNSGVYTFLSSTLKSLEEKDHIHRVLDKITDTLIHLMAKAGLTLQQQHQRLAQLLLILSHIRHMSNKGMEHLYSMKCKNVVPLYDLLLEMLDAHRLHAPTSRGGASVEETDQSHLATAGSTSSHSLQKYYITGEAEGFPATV
# Procedure, shortened: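 Beta-lactamase reporter, antagonist mode, HEK 293 GripTite cells; 0.5nM E2 stimulus, 18 h, 37 C; CCF4 dye 2 h RT; fluorescence. IC50 and efficacy from Hill fits, normalized to E2 and DMSO.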
# [2] = biological target: Vitamin D3 receptor (Homo sapiens) (UniProt P11473); assay: qHTS assay for small molecule antagonists of vitamin D receptor signaling (AID 588541); also: potency is read from the fitted curve at half-maximal effect
# Vitamin D3 receptor (Homo sapiens), sequence (P11473 whole entry, looked up): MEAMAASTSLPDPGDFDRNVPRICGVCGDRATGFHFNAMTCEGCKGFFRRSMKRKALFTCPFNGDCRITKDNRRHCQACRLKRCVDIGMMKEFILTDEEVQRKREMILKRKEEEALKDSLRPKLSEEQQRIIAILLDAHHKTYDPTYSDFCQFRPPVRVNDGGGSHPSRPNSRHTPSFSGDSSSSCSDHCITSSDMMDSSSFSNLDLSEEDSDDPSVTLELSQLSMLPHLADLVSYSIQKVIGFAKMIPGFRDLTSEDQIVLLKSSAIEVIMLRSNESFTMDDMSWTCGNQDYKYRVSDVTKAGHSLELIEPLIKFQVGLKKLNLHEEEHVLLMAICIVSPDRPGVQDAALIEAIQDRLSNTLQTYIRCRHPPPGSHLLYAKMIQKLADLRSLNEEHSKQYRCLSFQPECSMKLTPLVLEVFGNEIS
# Procedure, shortened: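 VDR-UAS-bla HEK293T cells (2000/well, 2% charcoal-stripped FBS) were treated with titrated compounds plus 1-alpha,25-dihydroxyvitamin D3 (50 nM or 3 nM final) for 16 h at 37 C. CCF4 beta-lactamase fluorescence was read; Hill fits gave IC50.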
# [3] = biological target: Vitamin D3 receptor (Homo sapiens) (UniProt P11473); assay: qHTS assay for small molecule agonists of vitamin D receptor signaling (AID 588543);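 also: 0% = DMSO basal and 100% = reference agonist control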
# Procedure, shortened: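 β-lactamase reporter, VDR-UAS-bla HEK293T, agonist mode. Cells plated 5 h at 37 °C, compound titration 16 h at 37 °C, CCF4 dye 2 h RT, ratio 460/530 nm. Hill fit → EC50, efficacy vs 50 nM 1α,25-(OH)2D3.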
# [4] = qHTS assay for small molecule antagonists of retinoid X receptor alpha signaling (AID 588546; active = well fitted inhibition curve with a large enough effect in the signal ratio, with a control signal flat, not every such curve was filed as active; inconclusive = small, poorly fitted or top-dose-only effect, or effect the other way, or a change in a side signal; inactive = no such curve, though single readings can be large or run the other way; the % refers to the signal ratio; also: potency is read from the fitted curve at half-maximal effect;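 as to max response: cells stimulated with 9-cis-retinoic acid as agonist; % is scaled to controls: 0 for no effect and ±100 for the full control effect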); details: HEK293T RXRa-UAS-bla, beta-lactamase ratio, antagonist mode; measured here: W530 green channel, cytotoxicity proxy
# Procedure, shortened: (§1)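 Beta-lactamase reporter inhibition, read as CCF4 fluorescence ratio (ex 405, em 460/530 nm) after 2 h at RT. HEK293T UAS-bla cells, 2500/well, were stimulated with 9-cis-RA at 500 or 100 nM final alongside test compound for 18 h at 37 C.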
# [5] = biological target: Retinoic acid receptor RXR-alpha (Homo sapiens) (UniProt P19793); assay: as above; details: HEK293T RXRa-UAS-bla, beta-lactamase ratio, antagonist mode
# Retinoic acid receptor RXR-alpha (Homo sapiens), sequence (P19793 whole entry, looked up): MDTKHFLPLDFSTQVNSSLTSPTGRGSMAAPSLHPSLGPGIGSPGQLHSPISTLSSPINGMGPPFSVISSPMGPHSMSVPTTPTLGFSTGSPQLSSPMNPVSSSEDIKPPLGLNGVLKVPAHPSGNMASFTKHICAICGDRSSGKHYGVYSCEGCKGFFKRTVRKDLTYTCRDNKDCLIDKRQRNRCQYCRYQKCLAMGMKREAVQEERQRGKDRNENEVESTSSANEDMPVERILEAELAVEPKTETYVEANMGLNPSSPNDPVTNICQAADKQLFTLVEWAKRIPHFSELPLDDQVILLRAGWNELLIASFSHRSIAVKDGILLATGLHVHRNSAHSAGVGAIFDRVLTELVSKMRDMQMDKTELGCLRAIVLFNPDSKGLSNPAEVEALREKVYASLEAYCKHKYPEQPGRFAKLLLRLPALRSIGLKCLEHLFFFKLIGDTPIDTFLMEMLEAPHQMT
# Procedure, shortened: as §1
# [6] = qHTS assay for small molecule agonists of the antioxidant response element (ARE) signaling pathway measured by Nrf2-dependant transcriptional activity (AID 720636; active = well fitted curve in the direction sought with a large enough effect in the repeat runs; inconclusive = weak or mixed curves; inactive = no such curve, though single readings can be large; an effect the other way counts as inactive or inconclusive; also: potency is read from the fitted curve at half-maximal effect; as to activation: % of control where 0% means no effect)
# Procedure, shortened: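 Quantitative HTS format in HepG2 cells stably expressing an ARE-luciferase reporter; 16 hr compound treatment at 37 C, luciferase signal detected with ONE-Glo.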
# [7] = qHTS assay for small molecule agonists of the antioxidant response element (ARE) signaling pathway measured by Nrf2-dependant transcriptional activity - cell viability counter screen (AID 720653; active = well fitted curve in the direction sought with a large enough effect in the repeat runs; inconclusive = weak or mixed curves; inactive = no such curve, though single readings can be large; an effect the other way counts as inactive or inconclusive; also: % is scaled to controls: 0 for no effect and ±100 for the full control effect); details: ARE-bla HepG2 viability, CellTiter-Glo ATP luminescence, 16 h; max response: stronger effect = lower value
# Procedure, shortened: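 ARE-bla HepG2 cells (2,000/well) rested 5 hrs at 37C/5% CO2, then exposed to compounds in DMSO for 16 hrs. Viability was read in the same wells as intracellular ATP by luminescence, 30 min at room temperature after reagent addition.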
# [8] = biological target: Peroxisome proliferator-activated receptor delta (Homo sapiens) (UniProt Q03181); assay: qHTS assay for small molecule agonists of peroxisome proliferator-activated receptor delta signaling (AID 588534);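 also: 0% = DMSO basal wells and 100% = positive control agonist at 10 µM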
# Peroxisome proliferator-activated receptor delta (Homo sapiens), sequence (Q03181 whole entry, looked up): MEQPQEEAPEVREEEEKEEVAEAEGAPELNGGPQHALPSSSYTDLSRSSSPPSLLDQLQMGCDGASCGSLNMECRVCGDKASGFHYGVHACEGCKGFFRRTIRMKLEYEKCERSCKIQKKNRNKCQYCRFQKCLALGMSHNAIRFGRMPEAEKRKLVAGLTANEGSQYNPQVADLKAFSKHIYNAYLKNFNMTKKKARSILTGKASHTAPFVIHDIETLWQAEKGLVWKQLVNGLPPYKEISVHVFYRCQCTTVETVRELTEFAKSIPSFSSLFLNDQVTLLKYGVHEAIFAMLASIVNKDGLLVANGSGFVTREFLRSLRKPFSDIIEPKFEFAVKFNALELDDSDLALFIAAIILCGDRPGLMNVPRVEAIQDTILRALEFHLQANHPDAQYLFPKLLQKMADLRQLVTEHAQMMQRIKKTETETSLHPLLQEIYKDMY
# Procedure, shortened: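 Titration series tested in agonist mode on beta-lactamase reporter cells; 18 hrs at 37 C after a 5 hr pre-incubation. Readout: CCF4 fluorescence, 2 hrs RT. Hill equation gives EC50 and maximal response.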
# [9] = qHTS assay for small molecule antagonists of peroxisome proliferator-activated receptor delta signaling (AID 588535); details: HEK293T PPARd-UAS-bla, beta-lactamase FRET ratio, 18 h; 460 nm channel;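 also: cells co-treated with a PPAR-delta agonist as stimulator during compound exposure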
# Procedure, shortened: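 Compounds tested in titration on PPAR-delta-UAS-bla HEK293T cells grown in charcoal/dextran-stripped serum (2%); beta-lactamase activity read via CCF4 emission at 460 and 530 nm.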
# [10] = biological target: Peroxisome proliferator-activated receptor gamma (Homo sapiens) (UniProt P37231); assay: qHTS assay for small molecule agonists of peroxisome proliferator-activated receptor gamma signaling (AID 588536; active = well fitted curve in the direction sought with a large enough effect in the signal ratio, with a control signal flat, not every such curve was filed as active; inconclusive = small, poorly fitted or top-dose-only effect, or effect the other way, or a change in a side signal; inactive = no such curve, though single readings can be large or run the other way; the % refers to the signal ratio;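 also: 0% = DMSO basal wells and 100% = rosiglitazone at 2 µM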)
# Peroxisome proliferator-activated receptor gamma (Homo sapiens), sequence (P37231 whole entry, looked up): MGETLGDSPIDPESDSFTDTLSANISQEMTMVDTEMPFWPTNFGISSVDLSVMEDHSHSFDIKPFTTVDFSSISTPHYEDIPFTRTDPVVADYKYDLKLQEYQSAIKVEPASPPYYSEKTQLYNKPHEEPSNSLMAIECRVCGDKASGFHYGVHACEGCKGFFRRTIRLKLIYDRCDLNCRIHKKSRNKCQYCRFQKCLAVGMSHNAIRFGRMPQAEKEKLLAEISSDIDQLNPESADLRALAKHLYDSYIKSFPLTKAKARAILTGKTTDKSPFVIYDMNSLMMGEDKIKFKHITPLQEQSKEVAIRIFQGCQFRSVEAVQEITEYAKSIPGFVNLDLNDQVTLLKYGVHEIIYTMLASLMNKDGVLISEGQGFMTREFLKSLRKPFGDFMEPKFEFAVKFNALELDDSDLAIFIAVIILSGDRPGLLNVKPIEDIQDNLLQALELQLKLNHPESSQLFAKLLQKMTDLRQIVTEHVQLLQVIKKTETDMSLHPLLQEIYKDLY
# Procedure, shortened: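 Using GeneBLAzer HEK293 cells, response was quantified by CCF4 fluorescence and normalized between basal DMSO (0%) and rosiglitazone 2 uM (100%); curves yielded half-maximal stimulation concentration and efficacy.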
# [11] = biological target: Peroxisome proliferator-activated receptor gamma (Homo sapiens) (UniProt P37231); assay: qHTS assay for small molecule antagonists of peroxisome proliferator-activated receptor gamma signaling (AID 588537; active = well fitted inhibition curve with a large enough effect in the signal ratio, with a control signal flat, not every such curve was filed as active; inconclusive = small, poorly fitted or top-dose-only effect, or effect the other way, or a change in a side signal; the % refers to the signal ratio;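 also: reporter cells co-stimulated with 50 nM rosiglitazone agonist during compound treatment; % of control where 0% means no effect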)
# Procedure, shortened: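 HEK293 cells, PPAR-gamma-UAS-bla, 3000/well. Pre-incubation 6-6.5 h, 37 C. Compound titration with rosiglitazone 50 nM final, 16 h. CCF4 dye, 2 h RT, dual-emission fluorescence.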
# [12] = qHTS assay for small molecule agonists of retinoid X receptor alpha signaling (AID 588544); details: HEK293T RXRa-UAS-bla, beta-lactamase reporter, 18 h; 530 nm emission;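 as to activation: 0% = DMSO basal wells and 100% = reference agonist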
# [13] = biological target: Retinoic acid receptor RXR-alpha (Homo sapiens) (UniProt P19793); assay: as above
# [14] = biological target: Thyroid hormone receptor beta (Homo sapiens) (UniProt P10828); assay: qHTS assay for small molecule agonists of thyroid hormone receptor beta signaling (AID 588545);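 also: 0% = DMSO only and 100% = 10 nM T3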
# Thyroid hormone receptor beta (Homo sapiens), sequence (P10828 whole entry, looked up): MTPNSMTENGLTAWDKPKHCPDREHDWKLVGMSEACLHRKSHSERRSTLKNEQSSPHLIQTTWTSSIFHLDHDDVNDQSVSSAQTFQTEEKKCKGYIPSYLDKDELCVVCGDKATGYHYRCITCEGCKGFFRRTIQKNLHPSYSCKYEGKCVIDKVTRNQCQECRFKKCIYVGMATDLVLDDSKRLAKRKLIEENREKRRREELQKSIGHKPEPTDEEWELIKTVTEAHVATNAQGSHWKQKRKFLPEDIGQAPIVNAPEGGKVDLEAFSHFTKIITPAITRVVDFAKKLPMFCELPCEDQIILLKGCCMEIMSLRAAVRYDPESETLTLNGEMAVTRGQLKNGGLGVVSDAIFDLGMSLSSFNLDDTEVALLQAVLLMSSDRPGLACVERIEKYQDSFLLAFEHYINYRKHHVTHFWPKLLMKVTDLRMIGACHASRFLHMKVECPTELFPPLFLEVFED
# Procedure, shortened: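 Stimulation of a TR-driven beta-lactamase reporter was quantified in GripTite HEK 293 cells. Compound series ran for 18 hrs; curves were normalized to T3 and DMSO controls and fitted to yield EC50.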
# [15] = qHTS assay for small molecule activators of the p53 signaling pathway (AID 651743; active = well fitted activation curve with a large enough effect in the signal ratio, not every such curve was filed as active; inconclusive = small, poorly fitted or top-dose-only effect, or a change in a side signal; the % refers to the signal ratio; also: series mostly up to about 92 µM; % of control where 0% means no effect); details: HCT-116 p53RE-bla, beta-lactamase FRET ratio, 16 h; activation: stronger effect = higher value
# Procedure, shortened: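 Here HCT-116 cells with an integrated p53-responsive beta-lactamase gene were incubated with compounds (16 hours, 37 C) after a 5-hour plating period; beta-lactamase activity was detected as fluorescence intensity via B/G FRET substrate.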
# [16] = qHTS assay for environmental chemicals that activate the Aryl hydrocarbon Receptor (AhR) signaling pathway (AID 651777; active = well fitted curve in the direction sought with a large enough effect; inconclusive = small, poorly fitted or top-dose-only effect, or another doubt; inactive = no such curve, though single readings can be large; an effect the other way counts as inactive or inconclusive; also: % of control where 0% means no effect; nearly all actives have a fitted effect of over 15% in size); details: 1A2-DRE human hepatoma cells, luciferase, 24 h; activation: stronger effect = higher value
# Procedure, shortened: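 Quantitative HTS in stably transfected human liver-derived cells whose luciferase gene sits downstream of the CYP1A2 promoter and dioxin response element. After 24 hr exposure at 37 C, One-Glo luminescence was measured.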
# [17] = biological target: Peroxisome proliferator-activated receptor alpha (Homo sapiens) (UniProt Q07869); assay: qHTS assay for small molecule agonists of the peroxisome proliferator-activated receptor alpha (PPARalpha) signaling pathway (AID 651778; active = well fitted curve in the direction sought with a large enough effect; inconclusive = small, poorly fitted or top-dose-only effect, or another doubt; inactive = no such curve, though single readings can be large; an effect the other way counts as inactive or inconclusive; also: % of control where 0% means no effect); details: PathHunter PPARalpha complementation, chemiluminescence, 6 h; max response: stronger effect = higher value
# Peroxisome proliferator-activated receptor alpha (Homo sapiens), sequence (Q07869 whole entry, looked up): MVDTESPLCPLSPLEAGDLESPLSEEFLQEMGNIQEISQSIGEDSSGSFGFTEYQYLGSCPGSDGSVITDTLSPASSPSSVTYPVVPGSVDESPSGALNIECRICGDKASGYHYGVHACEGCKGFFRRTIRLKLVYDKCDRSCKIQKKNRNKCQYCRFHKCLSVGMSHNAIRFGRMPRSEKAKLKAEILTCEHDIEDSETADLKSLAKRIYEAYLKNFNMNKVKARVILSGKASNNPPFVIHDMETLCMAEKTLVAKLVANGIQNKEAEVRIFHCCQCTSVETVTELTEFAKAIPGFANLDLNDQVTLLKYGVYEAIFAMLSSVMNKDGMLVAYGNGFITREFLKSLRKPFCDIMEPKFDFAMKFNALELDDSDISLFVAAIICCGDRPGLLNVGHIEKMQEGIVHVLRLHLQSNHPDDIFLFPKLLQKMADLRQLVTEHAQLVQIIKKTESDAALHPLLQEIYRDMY
# Procedure, shortened: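 Cells plated at 2,000/well and held overnight at 37 C, 5% CO2, then compound added by pin tool for 6 hr; after PathHunter detection reagent and 60 min at room temperature, chemiluminescence from enzyme complementation was read.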
# [18] = qHTS assay for cell viability of HEK293 cells (AID 743288; active = well fitted curve in the direction sought with a large enough effect; inconclusive = small, poorly fitted or top-dose-only effect, or another doubt; inactive = no such curve, though single readings can be large; an effect the other way counts as inactive or inconclusive; also: % is scaled to controls: 0 for no effect and ±100 for the full control effect; nearly all actives have a fitted effect of over 50% in size); details: ATP luminescence (CellTiter-Glo), 18 h; max response: stronger effect = lower value
# Procedure, shortened: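 ATP luminescence (CellTiter-Glo) reports metabolically competent cell number after parental HEK293 cells, 2,000/well, were treated with DMSO-dissolved compounds for 18 h at 37 C; reagent incubation 30 min, room temperature.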
# [19] = qHTS assay for cell viability of the p53RE-bla HCT-116 cell line (AID 743292; active = well fitted curve in the direction sought with a large enough effect; inconclusive = small, poorly fitted or top-dose-only effect, or another doubt; inactive = no such curve, though single readings can be large; an effect the other way counts as inactive or inconclusive; also: % is scaled to controls: 0 for no effect and ±100 for the full control effect; nearly all actives have a fitted effect of over 55% in size)
# Procedure, shortened: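 Viability of compound-treated p53RE-bla HCT-116 cells is taken from ATP-dependent luciferase luminescence. Treatment lasts 16 h at 37 C after a 5 h settling period; detection follows 30 min at room temperature.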
# [20] = biological target: Nuclear receptor subfamily 1 group I member 2 (Rattus norvegicus) (UniProt Q9R1A7); assay: qHTS assay for small molecule activators of the rat pregnane X receptor (rPXR) signaling pathway (AID 651751; call rule not given here; also: 0% is about no effect); details: rPXR reporter cells, luciferase (One-Glo), 24 h
# Nuclear receptor subfamily 1 group I member 2 (Rattus norvegicus), sequence (Q9R1A7 whole entry, looked up): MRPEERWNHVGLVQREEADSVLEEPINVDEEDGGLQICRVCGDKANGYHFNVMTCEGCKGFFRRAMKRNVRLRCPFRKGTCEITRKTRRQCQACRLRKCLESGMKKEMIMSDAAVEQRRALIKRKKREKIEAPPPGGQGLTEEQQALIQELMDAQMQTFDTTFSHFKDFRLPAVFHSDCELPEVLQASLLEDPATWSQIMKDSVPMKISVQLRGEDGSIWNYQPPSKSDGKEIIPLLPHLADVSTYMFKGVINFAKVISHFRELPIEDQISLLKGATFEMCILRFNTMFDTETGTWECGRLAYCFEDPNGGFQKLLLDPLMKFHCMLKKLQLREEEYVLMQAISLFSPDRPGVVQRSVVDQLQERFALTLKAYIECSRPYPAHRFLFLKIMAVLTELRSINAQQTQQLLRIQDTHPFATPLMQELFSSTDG
smiles,measurement,setting,value
C=CC(=O)OCC(CO)(COC(=O)C=C)COC(=O)C=C,Potency,[1],7.94 µM [inconclusive] (active)
same,Potency,[2],7.08 µM (active)
same,outcome,[3],inactive
same,max response,[4],-17.9%
same,Potency,[5],5.62 µM (active)
same,Potency,[6],16.8 µM (active) and 12.2 µM (active)
same,max response,[7],-24.9% (inactive)
Cc1c(F)c(F)c(COC(=O)C2C(/C=C(\Cl)C(F)(F)F)C2(C)C)c(F)c1F (stereo unspecified),Potency,[1],inactive
same,outcome,[8],inactive
same,max response,[9],-17%
same,Potency,[10],inactive
same,Potency,[11],inactive
same,Potency,[2],inactive
same,outcome,[3],inactive
same,max response,[12],-0.493%
same,Potency,[13],inactive
same,Potency,[14],inactive
same,max response,[4],-8.23%
same,max response,[5],12% (inactive)
same,activation,[15],-3.48% (inactive)
same,activation,[16],0.802% (inactive)
same,max response,[17],-0.765% (inactive)
same,Potency,[6],inactive
same,max response,[7],-20.4% (inactive)
same,max response,[18],-6.4% (inactive)
same,Potency,[19],inactive
same,max response,[20],-1.61% (inactive)
CCCCC(C#N)(Cn1cncn1)c1ccc(Cl)cc1 (stereo unspecified),Potency,[1],inactive
same,outcome,[8],inactive
same,max response,[9],26.8%
same,Potency,[10],inactive
same,max response,[12],3.82%
same,Potency,[13],inactive
same,Potency,[14],inactive
same,max response,[4],7.2% and 4.81%
same,max response,[5],3.27% (inactive) and 4.81% (inactive)
same,activation,[15],-3.98% (inactive)
same,activation,[16],-0.211% (inactive)
same,max response,[17],-2.63% (inactive) and 1.11% (inactive)
same,Potency,[6],inactive
same,max response,[7],0.943% (inactive) and -1.27% (inactive)
same,max response,[18],-11.8% (inactive) and -12.8% (inactive)
same,Potency,[19],inactive
c1cc[n+]2c(c1)-c1cccc[n+]1CC2,Potency,[1],25.1 µM [inhibitor] (active)
same,outcome,[8],inactive
same,max response,[9],45.8%
same,Potency,[10],inactive
same,Potency,[2],inactive
same,outcome,[3],inactive
same,max response,[12],-27.8%
same,Potency,[13],inactive
same,Potency,[14],inactive
same,max response,[4],2.2%
same,max response,[5],-20.8% (inactive)
same,activation,[16],-0.462% (inactive)
same,max response,[17],-2.84% (inactive)
same,max response,[7],1.16% (inactive)
same,max response,[18],-11.6% (inactive)
CC(C)C(=O)OCC(C)(C)C(OC(=O)C(C)C)C(C)C (stereo unspecified),Potency,[1],inactive
same,outcome,[8],inactive
same,max response,[9],-3.86%
same,Potency,[10],inactive
same,Potency,[11],inactive
same,Potency,[2],inactive
same,outcome,[3],inactive
same,max response,[12],-9.99%
same,Potency,[13],inactive
same,Potency,[14],inactive
same,max response,[4],-5.68%
same,max response,[5],-12.8% (inactive)
same,activation,[15],-0.206% (inactive)
same,activation,[16],1.77% (inactive)
same,max response,[17],-1.27% (inactive)
same,max response,[7],-12.6% (inactive)
same,max response,[18],-13% (inactive)
same,Potency,[19],inactive
same,max response,[20],2.02% (inactive)
Clc1ccc([C@]2(Cn3cncn3)C[C@H](Br)CO2)c(Cl)c1,Potency,[1],inactive
same,outcome,[8],inactive
same,max response,[9],7.61% and -41.8%
same,Potency,[10],inactive
same,Potency,[11],inactive
same,Potency,[2],inactive
same,outcome,[3],inactive
same,max response,[12],-0.873% and 8.46%
same,Potency,[13],inactive
same,Potency,[14],inactive
same,max response,[4],-15.4% and -0.171%
same,max response,[5],-14.1% (inactive) and -9.34% (inactive)
same,activation,[15],-0.748% (inactive) and 2.17% (inactive)
same,activation,[16],-0.98% (inactive) and 1.78% (inactive)
same,max response,[17],-0.439% (inactive) and 5.59% (inactive)
same,Potency,[6],inactive
same,max response,[7],-1.87% (inactive) and -2% (inactive)
same,max response,[18],-7.75% (inactive) and -8.79% (inactive)
same,Potency,[19],inactive
